Screening data from PubChem BioAssay.
A selection: hits, their analogues and other compounds. The true share with any hit is near 3%.
TWEAK Fn14 block – inhibitors of TWEAK-Fn14 signaling, primary screen, luciferase reporter cells, uHTS; TWEAK-stimulated Fn14 reporter cells, luciferase luminescence, 8 h; inhibition, % at 10 µM; 360,000 compounds, 2% hits; AID 1159606, 2016; in the data active = inhibition above about 50%
LGR2 antag – inhibitors of bursicon-induced LGR2 CRE-luciferase signal, primary screen, cell-based, HEK293, CRE-luciferase reporter, bursicon stimulation; bursicon-stimulated, 4 h; inhibition, % at 9.99 µM; AID 720647, 2013; 380,000 compounds, 0.35% hits; Drosophila bursicon receptor LGR2 (rickets);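 active = drop in luminescence signal, shown as inhibition above about 50% in the replicate tests, limit read from the data, passing the limit was not always enough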;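 note: agonist challenge used bursicon conditioned medium at about half maximal strength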
TROY signal inh – inhibitors of TROY-driven NF-kB signaling, primary screen, Q293 LMP1-TROYcd cells, NF-kB luciferase, uHTS; Q293 LMP1-TROYcd NF-kB luciferase reporter, 4 h; inhibition, % at 10 µM; 360,000 compounds, 0.98% hits; AID 1347056, 2019;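 active = compounds whose plate-normalised and pattern-corrected inhibition of the luciferase reporter signal at the single screening dose is 50% or more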
TRPM1 prom inh – inhibitors of MITF-dependent TRPM1 promoter reporter, primary screen, cell-based, SK-MEL-5, single point, luciferase; SK-MEL-5 TRPM1 promoter luciferase, 24 h; inhibition, % at 12.5 µM; 330,000 compounds, 0.83% hits; AID 488899, 2010;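 active = mean inhibition across replicates of 60% or more, whatever share of single replicates reaches that level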
LMP1 NFkB inh – EBV LMP1-driven NF-kappaB luciferase reporter inhibitors, primary screen, cell-based, luminescence, single point; LMP1-induced NF-kappaB luciferase reporter cells; inhibition, % at 12.5 µM; 350,000 compounds, 0.69% hits; in the data active = inhibition above about 41%;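 note: 0% = neutral control wells and 100% = reference inhibitor control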
MITF act – activators of MITF-driven TRPM1 promoter reporter, primary screen, cell-based, SK-MEL-5, luciferase, single point; 300,000 compounds, 0.75% hits; AID 588334, 2011; activation, % at 12.5 µM; SK-MEL-5 TRPM1-promoter luciferase, 24 h; % of positive control, neutral wells = 0;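 active = mean activation of at least 80% with every replicate also reaching 80%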;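 note: 0% = neutral control wells and 100% = parthenolide positive control wells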
* marks the source's active call; other numbers are inactive results; nt = no result shown.

SMILES | TWEAK Fn14 block | LGR2 antag | TROY signal inh | TRPM1 prom inh | LMP1 NFkB inh | MITF act
COCC(=O)N1CC2(CCN(S(C)(=O)=O)CC2)c2c(n(C)c3cc(OC)ccc23)[C@H]1CO | nt | -2.9 | nt | nt | nt | nt
Cc1ccc(C(=O)O)cc1NC(=O)Nc1ccc2c(c1)OCO2 | -18.0 | -3.5 | -52.1 | -14.6 | -6.3 | 14.6
COCC(=O)N(C)C[C@H]1Oc2ncc(-c3ccccc3C)cc2C(=O)N([C@@H](C)CO)C[C@H]1C | nt | 7.9 | nt | nt | nt | nt
C(=CCSc1ccccn1)CSc1ccccn1 | nt | -57.1 | nt | nt | nt | nt
COc1ccc(NC(=O)c2cccc3c(-c4cnn(C)c4)coc23)cc1 | -2.4 | -55.7 | -42.3 | nt | nt | nt
COc1ccc(/C=C2\SC(=S)N(CCCC(=O)N3CCOCC3)C2=O)cc1 | 94.7* | -10.8 | -17.0 | 25.8 | 16.7 | -27.8
CNC(=O)C[C@H]1CC[C@H]2[C@@H](COc3ccc(NC(=O)c4cccs4)cc3C(=O)N2C)O1 | nt | -1.5 | nt | nt | nt | nt
COc1cc(/C=N/NC(=O)c2ccc(N)cc2)ccc1OC(=O)c1cccc(C)c1 | 3.6 | 5.4 | 52.6* | -11.9 | 30.5 | 12.2
CCCNC(=O)Nc1nc2ccccc2s1 | -1.8 | -76.9 | -34.5 | -134.0 | -3.2 | 125.5*
O=C(C[C@H]1C[C@@H]2c3cc(NC(=O)NC4CCCCC4)ccc3O[C@@H]2[C@@H](CO)O1)NCCc1ccccc1 | nt | -5.2 | nt | nt | nt | nt
CCN1CCN(C2=C(NS(=O)(=O)c3ccc(Br)cc3)C(=O)c3ccccc3C2=O)CC1 | -14.2 | -9.4 | 2.9 | 89.7* | 6.8 | -88.1
COc1cc2nc(Nc3ccc(C)c(C)c3)nc(N)c2cc1OC | -36.1 | -11.8 | -43.2 | 34.9 | -10.0 | -34.0
CCc1ccc2oc(-c3ccc(OC)cc3)cc(=Nc3cccc(C(=O)O)c3)c2c1 | 85.4* | 84.0* | 65.0* | -19.6 | 11.0 | 27.1
O=C(COc1ccc(Cl)cc1Br)NC(=O)NC1CCCC1 | -21.1 | -96.6 | -29.4 | -150.8 | -37.9 | 152.2*
CCOc1cccc(CNc2nnnn2C)c1 | -15.1 | -8.1 | 4.9 | 4.9 | 79.1* | -3.0
CCOC(=O)CSc1c(-c2ccc(Cl)cc2)[nH]c2ccccc12 | 4.3 | -20.0 | -22.4 | 20.0 | 6.2 | -17.4
O=C(Cc1ccccc1F)Nc1ccc(SC(F)F)cc1 | -48.5 | -69.8 | -75.9 | -106.8 | -1.2 | 103.4*
CC(C)(C)C(=O)O/N=C(\N)c1ccc(-c2csnn2)cc1 | -24.4 | -47.7 | -56.3 | -98.6 | -39.0 | 106.4*
O=CC1=C(c2ccccc2)Oc2ccccc2O1 | 58.3* | 10.1 | 38.0 | 12.3 | 4.4 | nt
Cc1oc2c(Cl)c(Cl)c(O)c(CN(C)C)c2c1C(=O)c1ccc(Cl)cc1 | 75.1* | 24.4 | 48.4 | -10.2 | 17.6 | 12.7
COc1ccc(NC(=O)N(C)C[C@H]2Oc3c(NS(=O)(=O)c4ccc(Cl)cc4)cccc3C(=O)N([C@H](C)CO)C[C@@H]2C)cc1 | nt | -11.2 | nt | nt | nt | nt
COC(=O)c1cscc1S(=O)(=O)Cc1ccccc1 | 23.4 | 10.5 | -1.6 | -7.8 | -1.5 | nt
CCCC(=O)Nc1ccc2c(c1)OC[C@@H](C)N(Cc1cncnc1)C[C@H](C)[C@H](OC)CN(C)C2=O | nt | 16.3 | nt | nt | nt | nt
CN1CCN(c2nc(-c3ccc(C(C)(C)C)cc3)nc3ccccc23)CC1 | 84.6* | -24.5 | 77.8* | -24.2 | -2.2 | 27.4
Cc1cc(CN(C)C(=O)c2ccc3nc(Cc4ccccc4F)oc3c2)on1 | -35.3 | -40.1 | -30.8 | -93.9 | -15.1 | 98.3*
SMILES | TWEAK Fn14 block | LGR2 antag | TROY signal inh | TRPM1 prom inh | LMP1 NFkB inh | MITF act
COc1ccc(NC(=O)CCC(=O)c2cccs2)c(OC)c1 | 57.0* | nt | 2.4 | -22.6 | -4.4 | 20.2
COc1ccc(C(=O)O/N=C(\N)c2ccccc2)cc1 | 81.5* | 79.5* | 41.9 | -44.1 | 5.9 | 49.4
CCOC(=O)/C(=C\c1ccccc1)NC(=O)c1ccccc1 | -21.7 | -19.9 | -36.7 | -8.4 | -2.1 | 11.5
COc1cc(/C=N/O)ccc1OCc1ccc(C(=O)O)cc1 | 17.1 | nt | -49.9 | 96.4* | 86.1* | -95.8
CCc1ccc2c(c1)C(=O)c1ccccc1C2=O | -36.2 | nt | -67.2 | -35.8 | -23.1 | 34.7
Cc1ccc(CNc2ccc3c(c2)ncn3C(C)C)cc1 | 2.6 | -100.8 | -44.0 | -97.4 | -30.2 | 88.8*
CN(C(=O)CN1C(=O)c2ccccc2S1(=O)=O)C1CCCCC1 | 70.3* | -8.3 | 74.9* | -0.5 | 6.3 | 1.4
Cc1ccc(NNC(=O)C(O)(c2cccc(C(F)(F)F)c2)c2cccc(C(F)(F)F)c2)cc1 | 21.9 | nt | 42.5 | 5.9 | -9.7 | -4.6
CCCC(=O)Nc1ccc2c(c1)OC[C@@H](C)N(C(=O)c1ccccc1F)C[C@H](C)[C@H](OC)CN(C)C2=O | nt | 9.4 | nt | nt | nt | nt
C[C@@H]1CCCCO[C@@H](CN(C)S(=O)(=O)c2cn(C)cn2)[C@@H](C)CN([C@@H](C)CO)C(=O)c2cc(NS(C)(=O)=O)ccc2O1 | nt | -12.4 | nt | nt | nt | nt
CCOc1ccccc1/C=C(/NC(=O)c1ccccc1)C(=O)N(CC)CC | 58.0* | 11.6 | 50.1* | 9.1 | -3.2 | -6.8
CO[C@H]1CN(C)C(=O)c2ccc(NS(=O)(=O)c3ccc(C)cc3)cc2OC[C@H](C)N(C(=O)NC(C)C)C[C@@H]1C | nt | -13.1 | nt | nt | nt | nt
Cc1cc(NCc2ccccc2)n2ncc(-c3ccccc3)c2n1 | 16.6 | -110.6 | 14.2 | -98.9 | -140.9 | 104.5*
CN(c1ccc(C(=O)COC(=O)C2CC2)cc1)S(C)(=O)=O | -6.9 | -33.0 | -10.6 | -79.8 | 1.6 | 83.2*
Cc1occc1C(=O)NC(C)CCc1ccccc1 (centres undefined) | 51.8* | nt | nt | 9.0 | -4.2 | -8.0
CCOC(=O)c1cccc(NC(=O)c2ccc3c(c2)OCO3)c1 | -30.6 | -61.4 | -32.2 | -52.5 | -19.6 | 42.9
Cc1nc2ncccn2c1-c1csc(Nc2ccccc2)n1 | 29.5 | nt | 31.7 | 7.9 | 40.5* | -5.5
O=C(Cc1ccccn1)Nc1ccccc1 | 109.8* | nt | -17.9 | 13.9 | -3.6 | -10.0
CC(=O)NCN1CCN(CNC(C)=O)CC1 | 74.1* | nt | -0.7 | 4.9 | 4.2 | -6.3
CCCCC1C(=O)N(c2ccccc2)N(c2ccccc2)C1=O | 15.2 | -14.0 | 2.9 | -2.4 | 10.1 | 4.2
Fc1ccc(Nc2nc(-c3ccncc3)cs2)cc1 | 20.2 | -127.1 | -26.8 | -83.0 | -19.3 | 84.1*
CCC(=O)N[C@@H]1CC[C@@H](CC(=O)NCC2CCCCC2)O[C@H]1CO | nt | -12.5 | nt | nt | nt | nt
COc1ccccc1CNC(=O)C[C@@H]1CC[C@@H]2[C@H](COC[C@@H](O)CN2C(=O)Nc2ccc(F)cc2)O1 | nt | 2.3 | nt | nt | nt | nt
